Common to all, as to assay: protein-binding microarray (PBM); PBM: ~300 nM protein, 6 mM HEPES pH 7.8, 80 mM KCl, 0.5 mM EDTA, 0.5 mM EGTA, 6% glycerol, 35 ng/ul poly-dIdC, 1% milk, 1 h, room temperature; Ap Aiptasia and Nv Nematostella (sea anemones) / Co Capsaspora / Aq Amphimedon (sponge) / Dm Drosophila / Hu human; RHD is the Rel homology domain; high values mean tight binding
What all share (conditions): dsDNA, one strand shown

One test addresses T1, GST-Ap-NF-kB RHD (Exaiptasia pallida (Aiptasia), UniProt A0A913YAJ5 2-422).
T1 sequence: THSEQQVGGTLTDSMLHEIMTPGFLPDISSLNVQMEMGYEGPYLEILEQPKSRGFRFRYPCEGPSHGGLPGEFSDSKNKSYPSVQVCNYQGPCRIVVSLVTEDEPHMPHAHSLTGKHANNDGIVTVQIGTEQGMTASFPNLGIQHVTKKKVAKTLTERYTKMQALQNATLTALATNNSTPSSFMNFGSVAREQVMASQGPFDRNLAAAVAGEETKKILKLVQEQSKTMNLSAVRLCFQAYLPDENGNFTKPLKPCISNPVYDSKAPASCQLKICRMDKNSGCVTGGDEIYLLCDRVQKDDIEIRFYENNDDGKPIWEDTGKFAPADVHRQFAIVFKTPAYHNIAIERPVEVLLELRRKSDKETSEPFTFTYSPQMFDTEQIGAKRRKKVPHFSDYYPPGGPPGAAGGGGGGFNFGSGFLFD

Test [1] concerns the target T2, GST-Nv-NF-kB (Cys allele) (Nematostella vectensis, UniProt E5G601 2-411).
T2 sequence: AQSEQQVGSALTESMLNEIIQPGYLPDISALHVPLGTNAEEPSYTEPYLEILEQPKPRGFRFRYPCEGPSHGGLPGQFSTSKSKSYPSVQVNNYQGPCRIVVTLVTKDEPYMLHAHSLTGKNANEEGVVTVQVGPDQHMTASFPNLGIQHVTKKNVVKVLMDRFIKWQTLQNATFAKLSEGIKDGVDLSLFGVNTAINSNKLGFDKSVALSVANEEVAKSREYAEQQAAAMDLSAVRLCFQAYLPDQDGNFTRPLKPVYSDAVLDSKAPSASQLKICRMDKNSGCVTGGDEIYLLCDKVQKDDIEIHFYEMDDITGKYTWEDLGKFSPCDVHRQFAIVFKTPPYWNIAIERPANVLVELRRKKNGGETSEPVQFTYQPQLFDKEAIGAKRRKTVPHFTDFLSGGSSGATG

The target of test [2] is T3, GST-Nv-NF-kB (Ser allele) (Nematostella vectensis, UniProt A7UNT2 2-411).
T3 sequence: T2 sequence with Q21R, C66S, S207N, E215Q, V217A, E225K, A268E, D399E

A further test has as its target T4, GST-Co-NF-kB (Capsaspora owczarzaki, UniProt F1ARL5 200-546).
T4 sequence: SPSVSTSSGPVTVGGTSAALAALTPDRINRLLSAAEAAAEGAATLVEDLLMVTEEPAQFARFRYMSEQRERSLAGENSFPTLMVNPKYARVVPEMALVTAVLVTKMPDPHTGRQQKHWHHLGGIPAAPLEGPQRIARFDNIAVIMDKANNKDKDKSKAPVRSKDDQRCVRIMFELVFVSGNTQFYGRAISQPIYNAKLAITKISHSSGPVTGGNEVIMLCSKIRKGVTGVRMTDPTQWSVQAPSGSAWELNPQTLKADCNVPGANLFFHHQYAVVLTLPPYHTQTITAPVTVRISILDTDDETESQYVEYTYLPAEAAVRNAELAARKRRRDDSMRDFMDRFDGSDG

The target of another test is T5, GST-Dm-Relish (Drosophila melanogaster, UniProt Q94527 99-473).
T5 sequence: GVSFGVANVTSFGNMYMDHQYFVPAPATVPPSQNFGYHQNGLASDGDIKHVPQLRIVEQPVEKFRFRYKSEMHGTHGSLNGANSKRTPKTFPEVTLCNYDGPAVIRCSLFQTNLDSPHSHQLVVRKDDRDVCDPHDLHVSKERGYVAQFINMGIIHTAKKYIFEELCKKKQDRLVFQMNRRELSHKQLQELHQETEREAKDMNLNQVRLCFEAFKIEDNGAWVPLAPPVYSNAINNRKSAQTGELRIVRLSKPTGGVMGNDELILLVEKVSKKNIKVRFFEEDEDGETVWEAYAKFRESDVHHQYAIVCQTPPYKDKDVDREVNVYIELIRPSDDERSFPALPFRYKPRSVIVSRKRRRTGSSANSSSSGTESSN

The target of another test is T6, GST-Aq-NF-kB (Amphimedon queenslandica, UniProt A9Y5G7 2-389).
T6 sequence: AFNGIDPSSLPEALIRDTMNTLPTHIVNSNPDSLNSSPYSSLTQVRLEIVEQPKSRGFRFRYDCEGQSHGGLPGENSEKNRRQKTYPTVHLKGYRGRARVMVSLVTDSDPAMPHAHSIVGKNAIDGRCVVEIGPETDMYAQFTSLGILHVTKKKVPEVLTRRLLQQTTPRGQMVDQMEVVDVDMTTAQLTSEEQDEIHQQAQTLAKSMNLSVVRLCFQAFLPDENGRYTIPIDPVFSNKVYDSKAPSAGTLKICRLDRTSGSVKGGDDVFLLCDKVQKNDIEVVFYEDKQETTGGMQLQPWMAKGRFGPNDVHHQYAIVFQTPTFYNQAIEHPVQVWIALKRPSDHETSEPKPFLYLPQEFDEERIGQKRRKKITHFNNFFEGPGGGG

For the next test, the target named is GST-Hu-p50 (Homo sapiens, UniProt P19838 7-356).
GST-Hu-p50, sequence (P19838 7-356): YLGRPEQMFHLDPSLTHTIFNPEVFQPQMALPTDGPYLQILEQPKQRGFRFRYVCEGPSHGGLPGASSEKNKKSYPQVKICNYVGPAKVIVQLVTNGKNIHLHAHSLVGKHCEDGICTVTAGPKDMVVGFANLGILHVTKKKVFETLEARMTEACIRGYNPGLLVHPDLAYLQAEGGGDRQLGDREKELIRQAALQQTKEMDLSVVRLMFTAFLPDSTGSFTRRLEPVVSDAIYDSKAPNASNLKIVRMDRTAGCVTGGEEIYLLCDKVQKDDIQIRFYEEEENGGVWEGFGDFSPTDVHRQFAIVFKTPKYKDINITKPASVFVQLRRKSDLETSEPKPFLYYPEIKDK

The values that follow come from publication PMC5700166.

Substitutions are numbered along the chain they refer to.

As for “CCGATTAACATCACGGGAAAATCTGATGTTAATCGGGTCTTGATTCGCTTGACGCTGCTG”, the binding signal with GST-Ap-NF-kB RHD was 3.98 z-score; in test [1], 5.79 z-score; in test [2], 6.4 z-score; with GST-Co-NF-kB, 5.43 z-score; in the test with GST-Dm-Relish, 2.07 z-score; with GST-Aq-NF-kB, 5.16 z-score. This sequence also returned a binding signal in the test with GST-Hu-p50 of 3.87 z-score.

Turning to “CCGATTAACATCAGGGGATGAATTGATGTTAATCGGGTCTTGATTCGCTTGACGCTGCTG”, the binding signal with GST-Ap-NF-kB RHD came out at 3.07 z-score; in test [1] it was 4.37 z-score; in test [2], 5.12 z-score; with GST-Co-NF-kB it was 4.99 z-score; with GST-Dm-Relish it was 2.75 z-score; with GST-Aq-NF-kB, 3.44 z-score. The binding signal in the test with GST-Hu-p50 stood at 3.88 z-score.

Consider “CCGATTAACATCAAGAAGTTCCCTGATGTTAATCGGGTCTTGATTCGCTTGACGCTGCTG”, for which the binding signal with GST-Ap-NF-kB RHD was determined as 3.54 z-score; in test [1] it was 3.73 z-score; in test [2], 2.6 z-score; in the test with GST-Co-NF-kB it was 2.42 z-score; with GST-Dm-Relish, 3.58 z-score; with GST-Aq-NF-kB, 4.79 z-score. The sequence also displayed a binding signal in the test with GST-Hu-p50 of 3.17 z-score.

In the case of “CCGATTAACATCAAGGTATTCCCTGATGTTAATCGGGTCTTGATTCGCTTGACGCTGCTG”, the binding signal stood at 4.4 z-score with GST-Ap-NF-kB RHD; 3.82 z-score in test [1]; 3.75 z-score in test [2]; 3.21 z-score with GST-Co-NF-kB; 6.27 z-score with GST-Dm-Relish; 5.39 z-score in the test with GST-Aq-NF-kB. Besides, in the test with GST-Hu-p50, the binding signal is 2.26 z-score.

Take “CCGATTAACATCAGGGAAAGTACTGATGTTAATCGGGTCTTGATTCGCTTGACGCTGCTG”: the binding signal with GST-Ap-NF-kB RHD was 3.95 z-score; in test [1] it was 6.4 z-score; in test [2] it was 6.18 z-score; with GST-Co-NF-kB it was 2.93 z-score; with GST-Dm-Relish it was 8.65 z-score; in the test with GST-Aq-NF-kB, 7.76 z-score. Besides, the binding signal in the test with GST-Hu-p50 amounted to 5.43 z-score.

Turning to “CCGATTAACATCAAAAAAATCCCTGATGTTAATCGGGTCTTGATTCGCTTGACGCTGCTG”, the binding signal worked out at 6.44 z-score with GST-Ap-NF-kB RHD; 7.72 z-score in test [1]; 6.74 z-score in test [2]; 2.41 z-score with GST-Co-NF-kB; 8.77 z-score with GST-Dm-Relish; 7.45 z-score in the test with GST-Aq-NF-kB. The sequence further yielded a binding signal with GST-Hu-p50 of 5.87 z-score.

With “CCGATTAACATCAGATTCCCCCATGATGTTAATCGGGTCTTGATTCGCTTGACGCTGCTG”, the binding signal in the test with GST-Ap-NF-kB RHD is 8.01 z-score; in test [1], 7.43 z-score; in test [2], 8.63 z-score; in the test with GST-Co-NF-kB, 8.94 z-score; with GST-Dm-Relish it was 5.21 z-score; in the test with GST-Aq-NF-kB, 5.82 z-score. In the test with GST-Hu-p50, this sequence gave a binding signal of 6.7 z-score.

On to “CCGATTAACATCAACAAAATCCCTGATGTTAATCGGGTCTTGATTCGCTTGACGCTGCTG”, for which the binding signal with GST-Ap-NF-kB RHD was found to be 3.4 z-score; in test [1], 3.64 z-score; in test [2], 3.66 z-score; with GST-Co-NF-kB, 1.89 z-score; with GST-Dm-Relish, 6.66 z-score; with GST-Aq-NF-kB, 3.47 z-score. The binding signal in the test with GST-Hu-p50 was 2.65 z-score.

In the case of “CCGATTAACATCAGGGGGGACGATGATGTTAATCGGGTCTTGATTCGCTTGACGCTGCTG”, the binding signal in the test with GST-Ap-NF-kB RHD was found to be 5.01 z-score; in test [1] it was 4.55 z-score; in test [2], 4.5 z-score; with GST-Co-NF-kB, 5.85 z-score; in the test with GST-Dm-Relish, 3.77 z-score; with GST-Aq-NF-kB, 4.63 z-score. Further, in the test with GST-Hu-p50, the binding signal came out at 3.85 z-score.

In the case of “CCGATTAACATCAGGGGGGTATATGATGTTAATCGGGTCTTGATTCGCTTGACGCTGCTG”, the binding signal with GST-Ap-NF-kB RHD is 5.34 z-score; in test [1], 2.99 z-score; in test [2], 4.19 z-score; in the test with GST-Co-NF-kB it was 5.73 z-score; in the test with GST-Dm-Relish it was 3.95 z-score; with GST-Aq-NF-kB it was 4.1 z-score. In the test with GST-Hu-p50, this sequence had a binding signal of 3.59 z-score.

For the sequence “CCGATTAACATCAGGGGGAAGAATGATGTTAATCGGGTCTTGATTCGCTTGACGCTGCTG”, the binding signal was 5.11 z-score with GST-Ap-NF-kB RHD; 6.3 z-score in test [1]; 6.8 z-score in test [2]; 9.93 z-score with GST-Co-NF-kB; 4.78 z-score with GST-Dm-Relish; 4.87 z-score with GST-Aq-NF-kB. Also, the binding signal in the test with GST-Hu-p50 stood at 5.86 z-score.

With “CCGATTAACATCAGGGGGAGTAATGATGTTAATCGGGTCTTGATTCGCTTGACGCTGCTG”, the binding signal with GST-Ap-NF-kB RHD turned out to be 5.68 z-score; in test [1], 4.54 z-score; in test [2], 5.56 z-score; with GST-Co-NF-kB, 6.83 z-score; with GST-Dm-Relish, 3.45 z-score; in the test with GST-Aq-NF-kB, 4.18 z-score. The sequence further showed a binding signal with GST-Hu-p50 of 5.72 z-score.
